Experimental data: PubChem BioAssay (Tox21)
Several values for one entry are separate records, joined by “and”; a condition that tells them apart may be missing. Identical values can stand only once. Inconclusive results are not listed. A call without a number means that no potency is given here. A structure can be active in one record and inactive in another. Activity calls are given as the source filed them. Unless noted, the call rests on the fitted dose curve; in most records, active means well fitted curve in the direction sought with a large enough effect in the repeat runs; inconclusive means weak or mixed curves; inactive means no such curve, though single readings can be large; an effect the other way counts as inactive or inconclusive.

Test system: not listed separately
Experiment: qHTS assay to identify small molecule agonists of the estrogen receptor beta (ER-beta) signaling pathway - cell viability counter screen (AID 1259380); further: nearly all actives have a fitted effect of over 30% in size
Conditions: ER-beta-bla HEK293T viability, CellTiter-Glo luminescence, 16 h; series mostly up to 92.4 µM; activity change, negative = cytotoxicity: at the top concentration
Procedure, shortened: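 Cell viability counter screen: CellTiter-Glo luminescence (30 min, room temperature) measured in the same wells as the beta-lactamase readout, after 16 hr compound exposure at 37C of ER-beta-bla HEK293T cells in 2% charcoal-stripped FBS medium.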

Compound | Potency | activity change, negative = cytotoxicity
COC(=O)c1ccc(C=O)cc1 | inactive | 
Cc1ccc(O)c(-n2nc3ccccc3n2)c1 | inactive | 
CN(C)C=O | inactive | 
Cc1cccc2ccccc12 | inactive | 
Cc1cnc(NC(=O)C2=C(O)c3ccccc3S(=O)(=O)N2C)s1 | inactive | 
Cc1c(N(C)C)c(=O)n(-c2ccccc2)n1C | inactive | 
CC(=O)OC/C=C(C)/C=C/C=C(C)/C=C/C1=C(C)CCCC1(C)C |  | -1.84% [at 42.5 µM] (inactive)
C/C=C/c1ccc(O)c(OC)c1 | inactive | 
C[C@]12C=CC(=O)C=C1CC[C@@H]1[C@@H]2C(=O)C[C@@]2(C)[C@H]1CC[C@]2(O)C(=O)CO | inactive | 
CCCCOC(=O)CCCCCCCCC(=O)OCCCC | inactive | 
CC(C)Cc1ccc(C(C)C(=O)O)cc1 (stereo not given) | inactive | 
COc1ccccc1NC(=O)CC(C)=O | inactive | 
CCCCCCCCCCCCCCCCCC(=O)OCC(O)CO (stereo not given) | inactive | 
OC[C@@H](O)[C@@H](O)[C@H](O)[C@H](O)CO |  | 5.12% [at 42.5 µM] (inactive)
CCN1CCCC1=O | inactive | 
C=C(C)OC(C)=O | inactive | 
CC(=O)/C=C/C1=C(C)CCCC1(C)C | inactive | 
C=CCOC(=O)CC(C)C | inactive | 
C#C[C@]1(O)CC[C@H]2[C@@H]3CCC4=CC(=O)CC[C@@H]4[C@H]3CC[C@@]21CC | inactive | 
CC(C)(C)NCC(O)c1ccc(O)c(CO)c1 (stereo not given) | inactive | 
CC(=O)CCC(C)C | inactive | 
C=CC(=O)NC(C)(C)CS(=O)(=O)O | inactive | 
CCCCCCCCOc1ccc(C(=O)c2ccccc2)c(O)c1 | inactive | 
COc1ccccc1O | inactive | 
NC(=O)N1c2ccccc2C=Cc2ccccc21 | inactive | 
COC(=O)C1CCC(C(=O)OC)CC1 (stereo not given) | inactive | 
CN/C(=C\[N+](=O)[O-])NCCSCc1ccc(CN(C)C)o1 | inactive | 
C[C@]12C[C@H](O)[C@H]3[C@@H](CCC4=CC(=O)CC[C@@]43C)[C@@H]1CC[C@@H]2C(=O)CO | inactive | 
OCCCc1ccccc1 | inactive | 
COC1=CC(=O)C[C@@H](C)[C@]12Oc1c(Cl)c(OC)cc(OC)c1C2=O | inactive | 

Test system: not listed separately
Experiment: qHTS assay to identify small molecule antagonists of the estrogen receptor beta (ER-beta) signaling pathway - cell viability counter screen (AID 1259382);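 further: HEK293T cells carrying ER-beta-UAS-bla reporter stimulated with estradiol; nearly all actives have a fitted effect of over 55% in size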
Conditions: ER-beta-UAS-bla HEK293T viability, CellTiter-Glo luminescence, 16 h; series mostly up to 92.4 µM; activity change, negative = cytotoxicity: at the top concentration
Procedure, shortened: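 Cytotoxicity was measured in the same wells by CellTiter-Glo luminescence after 30 min at room temperature. Cells were ER-beta-bla HEK293T in charcoal-stripped serum, given compound together with 1 nM E2 and incubated 16 h at 37C.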

Compound | Potency | activity change, negative = cytotoxicity
COC(=O)c1ccc(C=O)cc1 | inactive | 
Cc1ccc(O)c(-n2nc3ccccc3n2)c1 | inactive | 
CN(C)C=O | inactive | 
Cc1cccc2ccccc12 | inactive | 
Cc1cnc(NC(=O)C2=C(O)c3ccccc3S(=O)(=O)N2C)s1 | inactive | 
Cc1c(N(C)C)c(=O)n(-c2ccccc2)n1C | inactive | 
CC(=O)OC/C=C(C)/C=C/C=C(C)/C=C/C1=C(C)CCCC1(C)C |  | -12.4% [at 42.5 µM] (inactive)
C/C=C/c1ccc(O)c(OC)c1 | inactive | 
C[C@]12C=CC(=O)C=C1CC[C@@H]1[C@@H]2C(=O)C[C@@]2(C)[C@H]1CC[C@]2(O)C(=O)CO | inactive | 
CCCCOC(=O)CCCCCCCCC(=O)OCCCC | inactive | 
CC(C)Cc1ccc(C(C)C(=O)O)cc1 (stereo not given) | inactive | 
COc1ccccc1NC(=O)CC(C)=O | inactive | 
CCCCCCCCCCCCCCCCCC(=O)OCC(O)CO (stereo not given) | inactive | 
OC[C@@H](O)[C@@H](O)[C@H](O)[C@H](O)CO | inactive | 
CCN1CCCC1=O | inactive | 
C=C(C)OC(C)=O | inactive | 
CC(=O)/C=C/C1=C(C)CCCC1(C)C | inactive | 
C=CCOC(=O)CC(C)C | inactive | 
C#C[C@]1(O)CC[C@H]2[C@@H]3CCC4=CC(=O)CC[C@@H]4[C@H]3CC[C@@]21CC | inactive | 
CC(C)(C)NCC(O)c1ccc(O)c(CO)c1 (stereo not given) | inactive | 
CC(=O)CCC(C)C | inactive | 
C=CC(=O)NC(C)(C)CS(=O)(=O)O | inactive | 
CCCCCCCCOc1ccc(C(=O)c2ccccc2)c(O)c1 | inactive | 
COc1ccccc1O | inactive | 
NC(=O)N1c2ccccc2C=Cc2ccccc21 | inactive | 
COC(=O)C1CCC(C(=O)OC)CC1 (stereo not given) | inactive | 
CN/C(=C\[N+](=O)[O-])NCCSCc1ccc(CN(C)C)o1 | inactive | 
C[C@]12C[C@H](O)[C@H]3[C@@H](CCC4=CC(=O)CC[C@@]43C)[C@@H]1CC[C@@H]2C(=O)CO | inactive | 
OCCCc1ccccc1 | inactive | 
COC1=CC(=O)C[C@@H](C)[C@]12Oc1c(Cl)c(OC)cc(OC)c1C2=O | inactive | 

Target: Estrogen receptor (Homo sapiens) (UniProt P03372)
Sequence (P03372 whole entry, looked up): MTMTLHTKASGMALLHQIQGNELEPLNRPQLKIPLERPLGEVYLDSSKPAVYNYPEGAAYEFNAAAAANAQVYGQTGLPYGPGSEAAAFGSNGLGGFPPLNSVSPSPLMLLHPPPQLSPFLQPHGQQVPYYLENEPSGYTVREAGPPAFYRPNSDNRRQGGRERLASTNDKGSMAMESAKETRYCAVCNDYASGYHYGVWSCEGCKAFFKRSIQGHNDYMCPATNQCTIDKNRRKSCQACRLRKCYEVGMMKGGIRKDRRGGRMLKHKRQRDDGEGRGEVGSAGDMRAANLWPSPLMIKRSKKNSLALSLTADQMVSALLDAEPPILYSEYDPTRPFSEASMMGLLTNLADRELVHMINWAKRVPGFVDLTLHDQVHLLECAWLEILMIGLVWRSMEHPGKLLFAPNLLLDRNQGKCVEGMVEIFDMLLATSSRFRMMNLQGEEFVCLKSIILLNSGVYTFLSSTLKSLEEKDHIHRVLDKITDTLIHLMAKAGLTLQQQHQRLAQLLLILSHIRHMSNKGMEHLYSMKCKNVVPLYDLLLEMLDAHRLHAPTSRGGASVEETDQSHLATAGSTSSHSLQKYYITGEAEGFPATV
Experiment: qHTS assay to identify small molecule agonists of the estrogen receptor alpha (ER-alpha) signaling pathway in the presence of an antagonist (AID 1259383; calls by dose curve; further: nearly all actives have a fitted effect of over 15% in size; further: potency means the concentration at half of the fitted maximal effect; on activation: top concentration of the series differs between compounds)
Conditions: VM7Luc4E2 cells, ERE-luciferase, +ICI-182,780, 22 h; series mostly up to 92.4 µM; activation: at the top concentration
Procedure, shortened: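 Agonist-mode confirmation run in the presence of 10.0nM (final) ICI-182,780 antagonist. The reporter was ERE-driven luciferase in VM7Luc4E2 cells, grown in charcoal-stripped serum. Cells were exposed to 15-concentration compound series for 22hr, then ONE-Glo luminescence was read.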

Compound | Potency
COC(=O)c1ccc(C=O)cc1 | inactive
Cc1ccc(O)c(-n2nc3ccccc3n2)c1 | inactive and 1.54 µM (active)
CN(C)C=O | inactive
Cc1cccc2ccccc12 | inactive
Cc1cnc(NC(=O)C2=C(O)c3ccccc3S(=O)(=O)N2C)s1 | inactive
Cc1c(N(C)C)c(=O)n(-c2ccccc2)n1C | inactive
CC(=O)OC/C=C(C)/C=C/C=C(C)/C=C/C1=C(C)CCCC1(C)C | inactive
C/C=C/c1ccc(O)c(OC)c1 | inactive
C[C@]12C=CC(=O)C=C1CC[C@@H]1[C@@H]2C(=O)C[C@@]2(C)[C@H]1CC[C@]2(O)C(=O)CO | inactive
CCCCOC(=O)CCCCCCCCC(=O)OCCCC | inactive
CC(C)Cc1ccc(C(C)C(=O)O)cc1 (stereo not given) | inactive
COc1ccccc1NC(=O)CC(C)=O | inactive
CCCCCCCCCCCCCCCCCC(=O)OCC(O)CO (stereo not given) | inactive
OC[C@@H](O)[C@@H](O)[C@H](O)[C@H](O)CO | inactive
CCN1CCCC1=O | inactive
C=C(C)OC(C)=O | inactive
CC(=O)/C=C/C1=C(C)CCCC1(C)C | inactive
C=CCOC(=O)CC(C)C | inactive
C#C[C@]1(O)CC[C@H]2[C@@H]3CCC4=CC(=O)CC[C@@H]4[C@H]3CC[C@@]21CC | 6.87 µM (active) and 8.63 µM (active) and 8.41 µM (active)
CC(C)(C)NCC(O)c1ccc(O)c(CO)c1 (stereo not given) | inactive
CC(=O)CCC(C)C | inactive
C=CC(=O)NC(C)(C)CS(=O)(=O)O | inactive
CCCCCCCCOc1ccc(C(=O)c2ccccc2)c(O)c1 | inactive
COc1ccccc1O | inactive
NC(=O)N1c2ccccc2C=Cc2ccccc21 | inactive
COC(=O)C1CCC(C(=O)OC)CC1 (stereo not given) | inactive
CN/C(=C\[N+](=O)[O-])NCCSCc1ccc(CN(C)C)o1 | inactive
C[C@]12C[C@H](O)[C@H]3[C@@H](CCC4=CC(=O)CC[C@@]43C)[C@@H]1CC[C@@H]2C(=O)CO | inactive
OCCCc1ccccc1 | inactive
COC1=CC(=O)C[C@@H](C)[C@]12Oc1c(Cl)c(OC)cc(OC)c1C2=O | inactive
